Assay results reported in ChEMBL document CHEMBL1157539, “Thousands of chemical starting points for antimalarial lead identification” (Nature, 2010).

Experiments:
Assay type in all cases: functional
[1] = system: Plasmodium falciparum; assay: GSK_TCMDC: Inhibition of Plasmodium falciparum 3D7 in whole red blood cells, using parasite LDH activity as an index of growth. Test compounds present at 2uM
[2] = system: Plasmodium falciparum; assay: GSK_TCMDC: Inhibition of Plasmodium falciparum Dd2 in whole red blood cells, using parasite LDH activity as an index of growth. Test compounds present at 2uM
[3] = system: HepG2; assay: GSK_TCMDC: Percent inhibition of human HepG2 cell line. Test compounds present at 10uM.

| SMILES | Inhibition [1] [%] | Inhibition [2] [%] | Inhibition [3] [%] |
| --- | --- | --- | --- |
| CN(Cc1ccccc1)C(=O)CCNS(=O)(=O)c1cc(Br)cnc1N | 91 | 61 | 0 |
| O=C(Nc1ccc(Cl)cc1)c1cccc(CN2CCCN(Cc3cccc(O)c3)CC2)c1.O=C(O)C(F)(F)F | 98 | 43 | 14 |
| CCCCCn1c(Sc2ccc(C#N)c([N+](=O)[O-])c2)nnc1-c1cccc(Cl)c1 | 95 | 75 | 4 |
| CC(C)(C)c1ccc(NC(=O)c2cccc(CN3CCCN(Cc4ccc(F)cc4)CC3)c2)cc1.O=C(O)C(F)(F)F | 88 | 2 | 35 |
| Cc1cccc2nc(-c3ccc(-c4cccc(CNC(C)C)c4)s3)[nH]c12.O=C(O)C(F)(F)F | 100 | 97 | 12 |
| CCc1c(C)nc2nc(Cc3cccc(F)c3)nn2c1N1CCN(c2ccccn2)CC1 | 100 | 98 | 0 |
| Cc1cc(Cl)c(Cl)cc1NC(=O)Nc1cccc(C(F)(F)F)c1 | 93 | 99 | 1 |
| COc1cc(NC(=O)c2cccs2)c(OC)cc1NC(=O)Nc1cccc(Cl)c1 | 83 | 10 | 5 |
| OC(CNC1CCCCC1)Cn1c2ccc(I)cc2c2cc(I)ccc21 (stereo unspecified) | 100 | 93 | 10 |
| O=C(NCCCCCN1CCC(c2c[nH]c3ccccc23)CC1)c1ccc(-c2cccnc2)cc1 | 89 | 10 | 29 |
| COC(=O)c1cccc(CNCc2cccc(-c3cccc(-c4nc5cc(F)ccc5[nH]4)c3)c2)c1.O=C(O)C(F)(F)F | 100 | 52 | 27 |
| Cc1c(CNCCCNc2cc(=O)c3ccccc3[nH]2)sc(C(F)=C(F)F)c1Br.Cl | 94 | 18 | 7 |
| CCCC(C)NC[C@@H](O)[C@H](Cc1ccccc1)NC(=O)c1cc(NCC)cc(N2CCCCS2(=O)=O)c1.Cl (stereo partly specified) | 100 | 98 | 0 |
| COc1ccc2nccc([C@@H](O)CN3CCC(NC(=O)c4cc5ccccc5[nH]4)CC3)c2c1.CS(=O)(=O)O | 96 | 55 | 19 |
| CC(C)C[C@@H]1C(=O)N[C@H](C2Cc3ccccc3C2)C(=O)N1[C@@H](C(=O)O)c1ccc(F)cc1F | 98 | 0 | 10 |
| CC(C)(CNC(=O)/C=C/c1ccc(C(F)(F)F)cc1)CNc1cc(=O)c2ccccc2[nH]1 | 95 | 27 | 0 |
| Cc1noc(-c2cccs2)c1C(=O)NCCc1cccc(Cl)c1 | 97 | 95 | 0 |
| O=C(Nc1ccc(Br)c(C(F)(F)F)c1)c1cccc([N+](=O)[O-])c1 | 94 | 3 | 24 |
| CN1CCN(CCCN(Cc2cccc(-c3ccc(CNCCc4ccccc4)cc3)c2)C(=O)Nc2ccccc2)CC1.O=C(O)C(F)(F)F | 100 | 91 | 61 |
| COc1cc2c(cc1OC)-c1cc(=Nc3c(C)cc(C)cc3C)n(C)c(=O)n1CC2.Cl | 92 | 29 | 14 |
| COc1ccccc1CCNc1nccc(N[C@@H](Cc2ccccc2)C(=O)NCc2cccs2)n1.O=C(O)C(F)(F)F | 90 | 79 | 34 |
| O=C(Nc1cccc(C(F)(F)F)c1)c1ccc(S(=O)(=O)NC2CCN(CC3CCCCC3)C2)cc1.O=C(O)C(F)(F)F (stereo unspecified) | 92 | 0 | 16 |
